Test results: PMC4336329 (PLoS ONE, 2015)
Screen size: about 310,000 compounds; about 2,200 (0.71%) showed an effect of 50% or more. Effects have a minus sign here. Only a selection was taken, and strong results are over-represented in it overall.

Target: human ether-à-go-go-related gene (hERG) potassium channel (human, UniProt Q12809)
Test: primary screen, population patch clamp on CHO cells stably expressing hERG; higher = less effect of the substance
Method: Briefly, Chinese hamster ovary (CHO) cells stably expressing the hERG channel were dislodged from tissue culture flasks and dispensed into PPC plates. […] During the recording, background leak currents were estimated by a 100 ms step to -80 mV from an initial holding potential of -70 mV and subtracted from the subsequent current measurement. The campaign was conducted in two phases using slight differences in recording protocol. In the first phase, the initial voltage pulse used a 100 ms step to -30 mV from a holding potential of -70 mV, a 2 s conditioning step to +25 mV, and a 2 s test step to -30 mV. During the second phase of the screen, the potential during the conditioning step was raised to +45 mV. In both phases of the campaign, a secondary voltage pulse was applied using the same parameters as the second phase initial pulse. The initial and secondary pulses were applied in the absence of compound, and upon application of 1 μM and 10 μM test concentrations. Small molecule effects on hERG current density were quantified by […].

Sequence of human ether-à-go-go-related gene (hERG) potassium channel (Q12809 whole entry, looked up): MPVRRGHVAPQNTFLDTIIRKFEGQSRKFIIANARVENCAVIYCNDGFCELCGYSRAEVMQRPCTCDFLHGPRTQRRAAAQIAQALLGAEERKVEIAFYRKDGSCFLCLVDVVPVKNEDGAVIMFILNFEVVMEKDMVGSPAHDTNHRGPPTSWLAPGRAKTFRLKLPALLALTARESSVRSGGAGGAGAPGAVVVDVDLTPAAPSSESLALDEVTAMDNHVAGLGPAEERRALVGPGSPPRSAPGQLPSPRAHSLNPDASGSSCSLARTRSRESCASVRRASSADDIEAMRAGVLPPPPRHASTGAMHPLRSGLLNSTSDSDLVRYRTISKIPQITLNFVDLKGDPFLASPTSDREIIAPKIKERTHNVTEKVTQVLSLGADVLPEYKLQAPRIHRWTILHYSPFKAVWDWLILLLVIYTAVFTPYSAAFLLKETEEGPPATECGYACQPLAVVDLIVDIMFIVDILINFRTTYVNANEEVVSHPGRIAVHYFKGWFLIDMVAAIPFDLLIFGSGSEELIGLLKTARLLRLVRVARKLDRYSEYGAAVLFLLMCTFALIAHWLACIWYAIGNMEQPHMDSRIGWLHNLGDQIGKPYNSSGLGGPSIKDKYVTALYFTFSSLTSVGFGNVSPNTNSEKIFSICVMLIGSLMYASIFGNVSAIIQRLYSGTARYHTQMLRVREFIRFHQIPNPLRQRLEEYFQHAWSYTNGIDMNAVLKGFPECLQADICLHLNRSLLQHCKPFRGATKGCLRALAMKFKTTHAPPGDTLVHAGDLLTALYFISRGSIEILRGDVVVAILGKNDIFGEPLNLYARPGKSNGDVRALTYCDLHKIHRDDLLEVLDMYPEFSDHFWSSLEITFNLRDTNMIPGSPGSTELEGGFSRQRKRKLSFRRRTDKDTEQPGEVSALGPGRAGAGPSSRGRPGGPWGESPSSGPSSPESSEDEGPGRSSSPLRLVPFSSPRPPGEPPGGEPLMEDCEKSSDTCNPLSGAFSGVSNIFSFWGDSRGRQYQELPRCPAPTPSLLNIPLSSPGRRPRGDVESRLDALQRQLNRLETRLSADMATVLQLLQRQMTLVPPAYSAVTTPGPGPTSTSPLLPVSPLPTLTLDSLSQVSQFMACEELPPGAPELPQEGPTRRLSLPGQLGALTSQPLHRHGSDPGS

Compound	hERG current change (%, negative = inhibition) at 1uM [%]
COC(=O)c1ccccc1NC(=O)CN1CCCCC1	32.9
CC(C)(C)NC(=S)N/N=C\c1ccc(-c2ccc([N+](=O)[O-])cc2)o1	13.3
CC(=O)c1ccc(NC(=O)CSc2n[nH]c(-c3cccnc3)n2)cc1	14.1
Cn1c(=O)cc(SCC(=O)N2CCCC2)c2ccccc21	9.79
c1ccc(CNc2c3ccccc3nc3ccccc23)cc1	-74.5
CCOC1(OCC)N=C(N)C2(C#N)C(c3cccc(OC)c3OC)C12C#N (stereo not shown)	3.32
CCOC(=O)C1C(=O)CC(C)(O)C(C(=O)OCC)C1c1ccc(OC)cc1 (stereo not shown)	-0.912
CN(c1ccc(O)cc1)c1nc(O)c(C2=c3ccccc3=NC2=O)s1	8.57
COc1ccc(CN2CCN(Cc3cccn3-c3ncccn3)CC2CCO)c(C)c1C (stereo not shown)	-80.4
CCN(CC)CC(=O)NN=C(c1ccccc1)c1ccccc1	-78.2
Cc1cccn2c(=O)c3cc(C(=O)NCC4CCCO4)c(=N)n(Cc4cccnc4)c3nc12 (stereo not shown)	-96.3
O=C(Cc1ccc(Cl)c(Cl)c1)Nc1ccc2[nH]c(=O)[nH]c2c1	4.75
Cc1nn(-c2ccccn2)c2c1-c1nc(N3CCOCC3)ncc1CC2	8.1
O=C(NNC(=S)Nc1ccc(F)cc1)c1ccccc1OC(F)F	6.53
O=C(Cn1ccc(NC(=O)OCc2ccccc2)nc1=O)NCCCN1CCCC1=O	7.66
Cc1ccc(OCC(=O)NC2CCS(=O)(=O)C2)cc1 (stereo not shown)	4.41
CCCCc1nc(NCC2CCCO2)c(C#N)c2c1COC(C)(C)C2 (stereo not shown)	6.42
Fc1cccc(Cc2noc(CN3CCN(C4CCc5ccccc5C4)CC3)n2)c1 (stereo not shown)	-67.5
COc1ccc(-n2nnnc2SCC(=O)Nc2ccccc2N2CCOCC2)cc1	-6.62
NC(=O)[C@H]1CC2(CC(c3cccc(NC(=O)CC(c4ccccc4)c4ccccc4)c3)=NO2)CN1C(=O)CC(c1ccccc1)c1ccccc1 (stereo partly shown)	14.8
COc1ccc(NC(=O)NCCCN2CCN(c3cc(C)ccc3C)CC2)cc1	-80.4
O=C(NCC(=O)N1CCCCCC1)c1ccc(OC(F)F)cc1	10.4
O=C(O)CN(Cc1ccco1)S(=O)(=O)c1ccc(F)cc1	11.9

Compound	hERG current change (%, negative = inhibition) at 1uM [%]
CCOC(=O)c1ccc(NC(=O)[C@@H](NC(N)=O)C(C)C)cc1	-0.13
COc1ccc(Cl)cc1C(=O)Nc1ccccc1N1CCN(C(=O)C(C)C)CC1	-19.6
CC(=O)Nc1ccc(N/C=C(\C#N)S(=O)(=O)c2ccc(Cl)cc2)cc1	11.1
CCn1cc(C(=O)NCCCN(CC(C)C)CC(C)C)c(=O)c2cc(S(=O)(=O)N(C)C3CCCCC3)ccc21	-6.68
O=P1(O)C=C(c2ccccc2)OC(c2ccccc2)=C1	14.1
Cc1cc(C)n(CC(=O)c2ccc(Br)cc2)c(=O)c1C#N	-2.8
CCCNC(=O)C(Cc1ccc(F)cc1)NC(=O)c1ccc(C#N)cc1 (stereo not shown)	-17.5
OCCC1CN(Cc2cccn2-c2ccccn2)CCN1C1CCCC1 (stereo not shown)	3.68
Cc1cc(Oc2ccc(-c3ccccc3)cc2)nc(N2CCOCC2)n1	2.61
O=C(Nc1c(C(=O)N2CCN(c3ccccn3)CC2)oc2ccccc12)c1ccc([N+](=O)[O-])cc1	-4.07
c1ccc(CN2CCC(Nc3nc(-c4cccnc4)nc4ccccc34)CC2)cc1	-74.6
Cl.OC(COCC1COc2ccccc2O1)CN1CCN(c2ccccc2)CC1 (stereo not shown)	-24.7
COc1ccc(CNC(=O)C(C)N2C(=O)NC(c3ccccc3)(c3ccccc3)C2=O)cc1 (stereo not shown)	-56.1
Nc1nc(SCC(=O)c2cccs2)n[nH]1	6.15
CCCCN=C(C)C1=C(O)CSC1=O	15.8
CCC(=O)c1ccc(OCC(O)Cn2nc(C)c(Br)c2C)cc1 (stereo not shown)	-100
COCCCNC(=O)c1cccn2c(=O)c3cc4ccccc4cc3nc12	-8.65
CCOc1ccc(CN(C)C(C)C(=O)NCCc2ccc(F)cc2)cc1 (stereo not shown)	-57.1
O=C(CSc1nnc(-c2ccco2)n1Cc1ccccc1)c1ccccc1	8.89
CCOc1ccc(N=C2NC(=O)CS2)cc1	11.1
CC1=C(C(=O)NC2CC(C)(C)Cc3c2cnn3-c2cccc(F)c2)OCCO1 (stereo not shown)	-3.59
Cc1ccc(C(=O)/C=C\NCc2ccccc2)cc1	7.27
CN(C)S(=O)(=O)c1cccc(-c2nnc(SCc3ccc4c(c3)OCCO4)o2)c1	-0.0123
